# Test results published in PubChem BioAssay.
# Active and inactive are the calls of the source. Unless noted, the rule behind the calls is not given here.
# What was measured:
# [1] = tested on: Wnt5a (protein binding on small-molecule microarray); assay: small molecules binding Wnt5a protein – biophysical, small-molecule microarray, 635/667 nm fluorescence, primary screen (AID 1142); settings: 635 nm fluorescence, higher = more signal;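 note: fluorescence read at 667 nm with signal to noise per printed feature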
# [2] = ATP-based viability of Huh7 replicon cells – cell-based, CellTiter-Glo luminescence, basal, 48 h, cytotoxicity control for HCV replication inhibitor project, primary screen (AID 1143); settings: higher = more signal, called active from +8 up or from −8 down;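 note: Huh7 hepatoma cells carrying a hepatitis C replication reporter with no stimulus; test concentration not given here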
# [3] = Pseudomonas biofilm growth suppression – PAO1 strain, BacTiter-Glo luminescence, LB-PBS, primary screen (AID 1144); settings: P. aeruginosa PAO1 biofilm, 12 h, higher = more signal
# [4] = basal CRE-LacZ reporter activity in PC12 – cell-based, unstimulated, primary screen (AID 1145); settings: no forskolin, luminescence, 4.5 h, higher = more signal, called active from +8 up or from −8 down
# [5] = forskolin-driven CRE-LacZ activity in PC12 – cell-based, CRE-LacZ reporter, forskolin-stimulated, primary screen (AID 1146); settings: luminescence, 4.5 h, higher = more signal, called active from +8 up or from −8 down;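 note: PC12 cells with 6xCRE LacZ reporter stimulated by forskolin 10 µM; beta-galactosidase reporter signal reflecting CREB driven transcription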
# [6] = target: Streptavidin (Streptomyces avidinii) (UniProt P22629); assay: compounds binding control protein streptavidin – biophysical, small-molecule microarray, 635/667 nm fluorescence, artefact control for SMM compound annotation, primary screen (AID 1147); settings: higher = more signal;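 note: signal reflects streptavidin binding to arrayed compounds as a control protein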
# Streptavidin (Streptomyces avidinii), sequence (P22629 whole entry, looked up): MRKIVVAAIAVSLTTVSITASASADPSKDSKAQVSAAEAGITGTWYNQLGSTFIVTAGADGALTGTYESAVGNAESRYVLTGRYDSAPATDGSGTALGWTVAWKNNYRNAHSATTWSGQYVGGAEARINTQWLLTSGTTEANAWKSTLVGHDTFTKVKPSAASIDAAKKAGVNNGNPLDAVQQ
# [7] = probe aInhba binding on compound microarray – biochemical, small-molecule microarray, 635/667 nm fluorescence, primary screen (AID 1148); settings: higher = more signal;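 note: score merges 667nm spot fluorescence with signal-to-noise for antibody binding to printed compounds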
# Torsin-1A (Homo sapiens) [8] = target: Torsin-1A (Homo sapiens) (UniProt O14656); assay: TOR1A wild-type binding on microarray – cell lysate, small-molecule microarray, lysate, 635/667 nm, primary screen (AID 1149); settings: COS7 hTOR1A-WT lysate, 635 nm fluorescence, higher = more signal
# Torsin-1A (Homo sapiens), sequence (O14656 whole entry, looked up): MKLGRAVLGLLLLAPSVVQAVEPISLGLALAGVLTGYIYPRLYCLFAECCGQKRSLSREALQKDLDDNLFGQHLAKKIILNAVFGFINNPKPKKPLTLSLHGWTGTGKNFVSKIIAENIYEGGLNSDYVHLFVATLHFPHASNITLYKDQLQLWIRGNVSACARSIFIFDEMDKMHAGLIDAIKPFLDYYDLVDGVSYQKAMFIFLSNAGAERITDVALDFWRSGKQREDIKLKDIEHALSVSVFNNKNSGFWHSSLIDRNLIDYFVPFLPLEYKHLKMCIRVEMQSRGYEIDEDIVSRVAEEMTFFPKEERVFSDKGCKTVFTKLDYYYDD
# Torsin-1A (Homo sapiens) [9] = target: Torsin-1A (Homo sapiens) (UniProt O14656); assay: torsin A mutant lysate binding on microarrays – cell lysate, small-molecule microarray, COS7 lysate, 635/667 nm fluorescence, primary screen (AID 1150); settings: COS7 hTOR1A mutant lysate, 635 nm fluorescence, higher = more signal;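 note: score pools 667 nm emission and signal to noise measuring lysate protein binding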
# [10] = tested on: Sonic hedgehog protein (Shh); assay: Sonic hedgehog microarray binding compounds – biochemical, small-molecule microarray, 635/667 nm fluorescence, primary screen (AID 1151); settings: 635 nm fluorescence, higher = more signal;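 note: Shh protein binding to compounds spotted on small-molecule microarray slides; score combines spot fluorescence intensity with signal-to-noise across triplicate slides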
SMILES,composite z-score [1],z-score [2],z-score [3],z-score [4],z-score [5],composite z-score [6],composite z-score [7],composite z-score (Torsin-1A (Homo sapiens) [8]),composite z-score (Torsin-1A (Homo sapiens) [9]),composite z-score [10]
O=C1O[C@@H](c2ccccc2)[C@@H](c2ccccc2)N2[C@@H](c3ccccc3OCCO)[C@]3(C(=O)Nc4ccc(C#CC5(O)CCCCCC5)cc43)[C@@H](C(=O)N3CCCCCCC3)[C@H]12,2.35,-5.6 (inactive),-0.349 (inactive),-0.168 (inactive),0.306 (inactive),2.41,2.16,3.29,3.08,2.06
COc1ccc(C#Cc2ccc3c(c2)[C@]2(C(=O)N3)[C@H](c3ccccc3OCCO)N3[C@H](c4ccccc4)[C@H](c4ccccc4)OC(=O)[C@H]3[C@@H]2C(=O)NC[C@H](O)c2ccccc2)cc1,0.537,-5.57 (inactive),-0.627 (inactive),0.0921 (inactive),-0.54 (inactive),0.448,-0.0259,0.138,0.701,1.72
C=C(C(=O)CC[C@H](OC(=O)c1ccccc1-c1ccccc1C(=O)O)c1ccc(OCCO)cc1)C(C)C,0.686,-0.723 (inactive),-1.22 (inactive),0.611 (inactive),1.09 (inactive),-0.0151,0.0497,1.87,1.5,0.7
CC1C2C(CCCO)=CC(C3C(=O)N(C(N)=O)C(=O)C23)N1Cc1cccc(OC(F)(F)F)c1 (stereo not given),-0.0205,0.897 (inactive),0.206 (inactive),-0.233 (inactive),0.693 (inactive),0.664,-0.0531,0.438,0.6,0.396
C=CC[C@]1(C(N)=O)N=C(c2ccc(OCCCO)cc2)O[C@H]1c1ccccc1N=[N+]=[N-],0.423,-1.05 (inactive),0.348 (inactive),0.432 (inactive),-1.81 (inactive),0.489,0.0857,0.534,1.62,0.0211
